Calls of active or inactive are those of the source.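 Rule for the calls, unless noted: active = aptamer binding inhibition above 30%, about 3 SD of noise from non-fluorescent compounds; inactive = inhibition at or below 30%.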
Test system: not listed separately
Test: calorie-restriction mimetic ROS inhibitors, yeast – validation compound set, pilot screen (AID 2706;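 active = superoxide response below 65% of plate, a cut near 3 SD across the whole screen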;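 note: yeast exposed to compound for one week at 30 degrees C before staining; 100% = mean of all compound wells on the same plate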)
Conditions: S. cerevisiae aging, superoxide DHE fluorescence; at 10 µM, active compounds read low

Row | SMILES | superoxide response (% of plate)
1 | C[C@]12CC[C@@H]3c4ccc(OS(=O)(=O)O)cc4CC[C@H]3[C@@H]1CCC2=O | 95.8% (inactive)
2 | O=C1C2C3C=CC(C4CC34)C2C(=O)N1/N=C/c1ccc(-c2ccc([N+](=O)[O-])cc2)o1 (centres undefined) | 95.5% (inactive)
3 | Cc1oc2ccc(OC(=O)c3cccs3)cc2c1C(=O)OC(C)C | 96% (inactive)
4 | COc1ccc(CCN(C)CC(=O)Nc2cc(C)nc3ccccc23)cc1OC | 103% (inactive)
5 | C[C@]12C=CC(=O)C=C1CCC1C3CC[C@](O)(C(=O)CO)[C@@]3(C)CC3OC312 (some centres undefined) | 87.7% (inactive)
6 | c1ccc2c(c1)CCCC2C1=NCCN1 (centres undefined) | 82.6% (inactive)
7 | C=CCc1cc(Cl)ccc1OCCOCCN(C)C | 98.8% (inactive)
8 | COc1cc2c(cc1OC)C(Cc1ccc(O)cc1)N(C)CC2 (centres undefined) | 104% (inactive)
9 | CCOc1ccc(C(=O)Nc2ccc(N3CCN(C(C)=O)CC3)cc2)cc1[N+](=O)[O-] | 100% (inactive)
10 | OCCN(CCO)c1ccc2ccccc2c1 | 98.1% (inactive)
11 | COc1ccc(CN(C)CCc2ccccn2)cc1OC | 95.8% (inactive)
12 | CC(=O)OCC1OC(n2ccc(=O)[nH]c2=O)C(O)C1O (centres undefined) | 97.6% (inactive)
13 | CC(=O)N1N=C(c2cccs2)CC1c1ccc(C)o1 (centres undefined) | 117% (inactive)
14 | Cc1cc(C)c2c(CCl)cc(=O)oc2c1 | 93% (inactive)
15 | NC12CC3CC(CC(C3)C1)C2 | 96.9% (inactive)
16 | CC12CCC(C(=O)N3CCCCC3)([C@H](Br)C1=O)C2(C)C (some centres undefined) | 101% (inactive)
17 | CC(NCCC(c1ccccc1)c1ccccc1)c1ccccc1 (centres undefined) | 95.5% (inactive)
18 | O=P(O)(O)CP(=O)(O)O | 93% (inactive)
19 | CCCCC[C@H](O)/C=C/[C@@H]1[C@@H](C/C=C\CCCC(=O)OC)[C@@H](O)C[C@H]1O | 171% (inactive)
20 | Cc1cc(C(C)(C)C)cc(C)c1CC1=NCCN1 | 104% (inactive)

Row | SMILES | superoxide response (% of plate)
21 | CC1CCCc2sc3ncn(N)c(=N)c3c21 (centres undefined) | 94.2% (inactive)
22 | O=C1NC2(Nc3ccccc31)C(=O)Nc1ccc(Br)cc12 (centres undefined) | 102% (inactive)
23 | Cc1cc(-c2ccccc2)nnc1NCCN1CCOCC1 | 94.8% (inactive)
24 | Cc1ccccc1OCC(O)CN1CCN(C)CC1 (centres undefined) | 107% (inactive)
25 | COc1cc(/C=C/C(=O)N2CCCC2)cc(OC)c1OC | 95.8% (inactive)
26 | CNCCCN1c2ccccc2CCc2ccccc21 | 81.9% (inactive)
27 | Nc1c2c(nc3ccccc13)CCCC2 | 105% (inactive)
28 | COc1ccc(C2C3C(C)=NN=C3CC(C)(O)C2C(C)=O)cc1 (centres undefined) | 103% (inactive)
29 | O=c1c2ccccc2nnn1Cc1cccc2ccccc12 | 103% (inactive)
30 | CC1(C)CC(=O)C(C(=O)CCCCC(=O)C2C(=O)CC(C)(C)CC2=O)C(=O)C1 | 97.2% (inactive)
31 | COC(=O)c1ccc(CC(=O)c2ccc(O)cc2O)o1 | 93.2% (inactive)
32 | O=C(CCCCCCCC(=O)c1ccccc1)c1ccccc1 | 95.3% (inactive)
33 | CC(=O)OC[C@H]1O[C@@H](n2ncc(=O)[nH]c2=O)[C@H](OC(C)=O)[C@@H]1OC(C)=O | 105% (inactive)
34 | CC1CNCCN1S(=O)(=O)c1cccc2cnccc12 (centres undefined) | 91.3% (inactive)
35 | COc1cc(C2C(C(=O)c3ccc(C)o3)=C(O)C(=O)N2Cc2cccnc2)ccc1O (centres undefined) | 110% (inactive)
36 | Cc1ccccc1NC(=O)C1c2ccccc2Oc2ccccc21 | 86.5% (inactive)
37 | COc1ccc(-c2coc3cc(O)cc(O)c3c2=O)cc1 | 106% (inactive)
38 | Nc1cccc(C(=O)O)c1 | 102% (inactive)
39 | CCN1CCN(C(=O)N[C@@H](C(=O)N[C@@H]2C(=O)N3[C@@H]2SC(C)(C)[C@@H]3C(=O)O)c2ccccc2)C(=O)C1=O | 109% (inactive)

Target: Beta-adrenergic receptor kinase 1 (Homo sapiens) (UniProt P25098)
Test: GRK2 binders displacing RNA aptamer, biochemical, validation, human GRK2, bead flow cytometry (AID 488806)
Conditions: bead-bound GRK2, FAM-aptamer displacement, at 10 µM, active compounds read high

Chain of Beta-adrenergic receptor kinase 1 (Homo sapiens) (P25098 whole entry, looked up): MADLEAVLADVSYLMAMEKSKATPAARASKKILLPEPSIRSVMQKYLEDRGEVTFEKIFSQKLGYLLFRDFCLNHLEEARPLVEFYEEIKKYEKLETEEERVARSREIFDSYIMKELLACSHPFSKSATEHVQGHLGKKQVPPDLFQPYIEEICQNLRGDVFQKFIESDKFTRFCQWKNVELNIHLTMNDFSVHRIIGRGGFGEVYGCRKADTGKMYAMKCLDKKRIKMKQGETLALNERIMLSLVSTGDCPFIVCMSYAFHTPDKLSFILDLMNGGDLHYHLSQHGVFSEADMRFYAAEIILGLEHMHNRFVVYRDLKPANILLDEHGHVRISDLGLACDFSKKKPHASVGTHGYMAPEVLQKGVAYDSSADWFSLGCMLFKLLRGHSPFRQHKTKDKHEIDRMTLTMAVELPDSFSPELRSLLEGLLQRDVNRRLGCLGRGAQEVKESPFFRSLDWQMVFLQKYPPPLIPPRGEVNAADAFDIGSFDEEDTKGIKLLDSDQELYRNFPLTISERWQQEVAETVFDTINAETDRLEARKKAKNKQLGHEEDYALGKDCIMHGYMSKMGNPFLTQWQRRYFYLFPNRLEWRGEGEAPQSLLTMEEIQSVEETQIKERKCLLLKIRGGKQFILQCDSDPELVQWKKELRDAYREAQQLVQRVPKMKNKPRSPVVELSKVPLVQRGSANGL

Row | SMILES | aptamer binding inhibition
40 | C[C@]12CC[C@@H]3c4ccc(OS(=O)(=O)O)cc4CC[C@H]3[C@@H]1CCC2=O | -3% (inactive)
41 | O=C1C2C3C=CC(C4CC34)C2C(=O)N1/N=C/c1ccc(-c2ccc([N+](=O)[O-])cc2)o1 (centres undefined) | 4% (inactive)
42 | Cc1oc2ccc(OC(=O)c3cccs3)cc2c1C(=O)OC(C)C | 1% (inactive)
43 | COc1ccc(CCN(C)CC(=O)Nc2cc(C)nc3ccccc23)cc1OC | 1% (inactive)
44 | C[C@]12C=CC(=O)C=C1CCC1C3CC[C@](O)(C(=O)CO)[C@@]3(C)CC3OC312 (some centres undefined) | 2% (inactive)
45 | c1ccc2c(c1)CCCC2C1=NCCN1 (centres undefined) | -1% (inactive)
46 | C=CCc1cc(Cl)ccc1OCCOCCN(C)C | 4% (inactive)
47 | COc1cc2c(cc1OC)C(Cc1ccc(O)cc1)N(C)CC2 (centres undefined) | 4% (inactive)
48 | CCOc1ccc(C(=O)Nc2ccc(N3CCN(C(C)=O)CC3)cc2)cc1[N+](=O)[O-] | 3% (inactive)
49 | OCCN(CCO)c1ccc2ccccc2c1 | 2% (inactive)
50 | COc1ccc(CN(C)CCc2ccccn2)cc1OC | 3% (inactive)
51 | CC(=O)OCC1OC(n2ccc(=O)[nH]c2=O)C(O)C1O (centres undefined) | 1% (inactive)
52 | CC(=O)N1N=C(c2cccs2)CC1c1ccc(C)o1 (centres undefined) | 0% (inactive)
53 | Cc1cc(C)c2c(CCl)cc(=O)oc2c1 | -2% (inactive)
54 | NC12CC3CC(CC(C3)C1)C2 | -5% (inactive)
55 | CC12CCC(C(=O)N3CCCCC3)([C@H](Br)C1=O)C2(C)C (some centres undefined) | -1% (inactive)
56 | CC(NCCC(c1ccccc1)c1ccccc1)c1ccccc1 (centres undefined) | -3% (inactive)
57 | O=P(O)(O)CP(=O)(O)O | 0% (inactive)
58 | CCCCC[C@H](O)/C=C/[C@@H]1[C@@H](C/C=C\CCCC(=O)OC)[C@@H](O)C[C@H]1O | 12% (inactive)
59 | Cc1cc(C(C)(C)C)cc(C)c1CC1=NCCN1 | 1% (inactive)

Row | SMILES | aptamer binding inhibition
60 | CC1CCCc2sc3ncn(N)c(=N)c3c21 (centres undefined) | 4% (inactive)
61 | O=C1NC2(Nc3ccccc31)C(=O)Nc1ccc(Br)cc12 (centres undefined) | 2% (inactive)
62 | Cc1cc(-c2ccccc2)nnc1NCCN1CCOCC1 | 32% (active)
63 | Cc1ccccc1OCC(O)CN1CCN(C)CC1 (centres undefined) | 3% (inactive)
64 | COc1cc(/C=C/C(=O)N2CCCC2)cc(OC)c1OC | 5% (inactive)
65 | CNCCCN1c2ccccc2CCc2ccccc21 | -1% (inactive)
66 | Nc1c2c(nc3ccccc13)CCCC2 | 2% (inactive)
67 | COc1ccc(C2C3C(C)=NN=C3CC(C)(O)C2C(C)=O)cc1 (centres undefined) | 6% (inactive)
68 | O=c1c2ccccc2nnn1Cc1cccc2ccccc12 | 1% (inactive)
69 | CC1(C)CC(=O)C(C(=O)CCCCC(=O)C2C(=O)CC(C)(C)CC2=O)C(=O)C1 | -1% (inactive)
70 | COC(=O)c1ccc(CC(=O)c2ccc(O)cc2O)o1 | 4% (inactive)
71 | O=C(CCCCCCCC(=O)c1ccccc1)c1ccccc1 | 7% (inactive)
72 | CC(=O)OC[C@H]1O[C@@H](n2ncc(=O)[nH]c2=O)[C@H](OC(C)=O)[C@@H]1OC(C)=O | 6% (inactive)
73 | CC1CNCCN1S(=O)(=O)c1cccc2cnccc12 (centres undefined) | 3% (inactive)
74 | COc1cc(C2C(C(=O)c3ccc(C)o3)=C(O)C(=O)N2Cc2cccnc2)ccc1O (centres undefined) | 2% (inactive)
75 | Cc1ccccc1NC(=O)C1c2ccccc2Oc2ccccc21 | 2% (inactive)
76 | COc1ccc(-c2coc3cc(O)cc(O)c3c2=O)cc1 | 0% (inactive)
77 | Nc1cccc(C(=O)O)c1 | 4% (inactive)
78 | CCN1CCN(C(=O)N[C@@H](C(=O)N[C@@H]2C(=O)N3[C@@H]2SC(C)(C)[C@@H]3C(=O)O)c2ccccc2)C(=O)C1=O | 2% (inactive)
79 | COCCc1ccc(OCC(O)CNC(C)C)cc1 (centres undefined) | -2% (inactive)
